From PubChem BioAssay AID449762 (Southern Research Specialized Biocontainment Screening …, 2010) come the findings set out here.

Out of some 330,000 compounds screened, about 1,900 (0.58%) were called active. Another 4% or so got no clear call; they are omitted. No stated cut-off is given here; in the data, inconclusive means inhibition above about 70% without an active follow-up result; inactive means below that. These entries were drawn from the full list. Potency and affinity values are given separately.

This assay can be described thus: M. tuberculosis growth inhibition, HTS (AID 449762).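 Further: bacterial growth assessed after seven days of incubation.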 Conditions: M. tuberculosis H37Rv growth inhibition, 7H9 media; at 25 µM; active compounds read high.
With `O=C(CSc1nn(-c2ccc(Cl)cc2)c(=S)s1)NCC1CCCO1` (stereo not given), the inhibition is 69.3% (inactive).
In the case of `O=C(CSc1nc(-c2ccc(F)cc2)cs1)NCC1CCCO1` (stereo not given) it was -0.07% (inactive).
In the case of `CCCCCCCCCCSc1n[nH]c(NC(C)=O)n1` it was 4.39% (inactive).
With `COc1ccc(OC)c(-c2csc(NC(=O)COC(=O)C3(C)CC3(Cl)Cl)n2)c1` (stereo not given), the inhibition is 8.7% (inactive).
In the case of `CN1CCN(C(=O)/C(=C/c2ccc(F)cc2)c2ccsc2)CC1` it was -3.93% (inactive); in that of `CCS(=O)(=O)C1=NN2C(=N)/C(=C\c3ccc(OC(=O)c4ccco4)c(OC)c3)C(=O)N=C2S1`, 3.16% (inactive); in that of `COc1cc(/C=C2\C(=N)N3N=C(S(=O)(=O)CC(C)C)SC3=NC2=O)ccc1OC(=O)c1ccco1`, 0.47% (inactive).
In the case of `Cc1cc(C)c(NS(=O)(=O)c2ccc(Cl)c(C(=O)O)c2)c(C)c1` it was -6.92% (inactive).
In the case of `O=C(NCCCNc1ccc([N+](=O)[O-])cc1)C(F)(F)F` it was -6.92% (inactive).
Take `CCn1c(COc2ccc(OC)cc2)nnc1SCc1nc2ccccc2c(=O)[nH]1`: the inhibition is -7.06% (inactive).
In the case of `Cc1oc(-c2cccc(C(F)(F)F)c2)nc1CN1CCN(c2ccccn2)CC1` it was 63.4% (inactive).
Next, `CCN(CC)c1ccc(/C=N\N2CCN(Cc3ccc(C)cc3)CC2)cc1`: 38% (inactive).
Next, `COc1ccc(C(=O)NC(=S)NNC(=O)c2ccco2)cc1`: 70.2% (inactive); `O=C(NC(=S)NNC(=O)c1cc2ccccc2cc1O)c1ccco1`: 2.19% (inactive); `CCOc1ccc(/C=N/NC(=O)C(C)N(c2ccc(OC)cc2)S(C)(=O)=O)cc1` (stereo not given): -10.4% (inactive).
For the compound `Cc1ccc(N(CCC#N)C(=O)COC(=O)c2nc3nc(C)cc(C)n3n2)cc1`, the inhibition was -2.21% (inactive).
Next, `Cc1nc(N2CCN(c3ccccn3)CC2)c2c(C)c(C(=O)N3CCN(c4cccc(Cl)c4)CC3)sc2n1`: 60.4% (inactive); `Cc1nc(N2CCN(c3ccccn3)CC2)c2c(C)c(C(=O)N3CCN(c4ccccc4F)CC3)sc2n1`: 61.9% (inactive); `CCCC(=O)Nc1nc2ccc(C(=O)OCC)cc2s1`: -1.4% (inactive).
In the case of `O=C(CNC(=O)C1CCCCC1)OCn1nnc2ccccc2c1=O` it was 12.9% (inactive); in that of `O=C(CN1C(=O)C2CCCCC2C1=O)OCn1nnc2ccccc2c1=O` (stereo not given), 2.65% (inactive); in that of `COc1ccc(C)cc1NC(=O)CCCN1C(=O)CN(C)C1=O`, 4.23% (inactive).
Next, `CCN1CCN(C(=O)c2ccc(N3CC4CC(C3)c3cccc(=O)n3C4)c([N+](=O)[O-])c2)CC1` (stereo not given): 2.16% (inactive); `Cc1ccc(CNC(=O)c2ccc(S(=O)(=O)N(C)C)cc2)n1C`: 3.61% (inactive).
As for `CC1(C)Cc2c(sc(NC(=O)c3ccc(C(=O)c4ccccc4)cc3)c2C#N)C(C)(C)N1`, the inhibition is 2.99% (inactive).
In the case of `COC(=O)c1c(NC(=O)c2ccccc2)sc2c1CC(C)(C)NC2(C)C` it was -11.2% (inactive); in that of `COc1ccc(C2Nc3ccccc3C(=O)N2c2ccc(C)cc2)cc1COc1ccccn1` (stereo not given), -5.39% (inactive).
On to `Cc1ccc(C)c(S(=O)(=O)N2CCN(CC(=O)Nc3cc(C)on3)CC2)c1`, for which the inhibition was 1.82% (inactive).
In the case of `O=C(N/N=C/c1ccc[nH]1)c1cccc(Br)c1` it was 47% (inactive); in that of `O=C(N/N=C/c1ccc[nH]1)c1cccnc1`, -9.86% (inactive).
In the case of `COc1ccc(CCNC(=O)C2CCCN2S(=O)(=O)c2ccc(F)cc2)cc1OC` (stereo not given) it was 0.4% (inactive); in that of `O=C(CN(Cc1ccco1)C(=O)Cn1nnc(-c2cccs2)n1)NCc1ccccc1`, 4.1% (inactive); in that of `COC/C=C/C1=CC2=CC(=O)C(C)(OC(=O)c3cnc4ccccc4n3)C(=O)C2=CN1c1ccc(CO)cc1` (stereo not given), 3.29% (inactive).
In the case of `O=C(c1ccc2c(=O)n(Cc3ccccc3)c(=S)[nH]c2c1)N1CCCC1` it was -3.86% (inactive).
For `CC(CCN1CCC(n2nccc2NC(=O)c2ccccc2Cl)CC1)c1ccccc1` (stereo not given), the inhibition was 15.6% (inactive).
In the case of `Cc1nc(SCc2ccccc2F)c2cnn(-c3ccccc3)c2n1` it was 9.04% (inactive); in that of `COc1cccc(-c2nc(C(=O)NCCCN3CCOCC3)cc3c2[nH]c2ccccc23)c1`, -10% (inactive).
In the case of `Cc1ccc(-c2nc(C(=O)NCCCN3CCOCC3)cc3c2[nH]c2ccccc23)cc1` it was -3.27% (inactive).
Next, `Cc1ccc(OCCn2ncc3ccccc3c2=O)c(C)c1`: 9.3% (inactive).
As for `ON=C1c2cc(OCCN3CCCCC3)ccc2-c2ccc(OCCN3CCCCC3)cc21`, the inhibition was 7.74% (inactive).
Next, `COc1ccc2c(c1)C(=NO)c1cc(OC)ccc1-2`: -4.82% (inactive); `CC1CCCC(C)N1C(=O)COC(=O)c1ccccc1O` (stereo not given): 2.65% (inactive); `O=c1[nH]c2ccccc2nc1-c1ccc(Cl)cc1`: 2.14% (inactive).
Next, `O=c1[nH]c2ccccc2nc1-c1ccccc1`: -0.96% (inactive); `O=C(N/N=C/C=C/c1ccco1)C(O)c1ccccc1` (stereo not given): 50.7% (inactive); `O=C(CCCCCCCC(=O)c1ccccc1)c1ccccc1`: 4.08% (inactive).
Take `O=C(CCCCCCC(=O)c1ccccc1)c1ccccc1`: the inhibition is -5.92% (inactive).
With `COCC(=O)NC1(c2nnnn2CCOC(=O)Nc2ccc(Cl)cc2)CCCCC1`, the inhibition is -9.42% (inactive).
In the case of `S=C(Nc1ccccc1Cl)Nc1ccc(Cl)cc1Cl` it was -2.8% (inactive).
In the case of `S=C(NCCNC(=S)Nc1ccccc1Cl)Nc1ccccc1Cl` it was 4.51% (inactive); in that of `CCC(Sc1nnc2c3ccccc3n(CC)c2n1)C(=O)Nc1sc2c(c1C#N)CCCC2` (stereo not given), 1.09% (inactive).
In the case of `O=[N+]([O-])c1ccc(Nc2nc(NCCO)nc(N3CCCC3)n2)cc1` it was 7.94% (inactive); in that of `O=[N+]([O-])c1ccc(Nc2nc(N3CCOCC3)nc(N3CCOCC3)n2)cc1`, -0.58% (inactive).
As for `S=C(Nc1ccccc1Cl)N(CCCN1CCOCC1)Cc1ccco1`, the inhibition is 0.76% (inactive).
Next, `Cc1ccc2nc(-c3cccc(Br)c3)cc(C(=O)NC3CC3)c2c1`: -6.86% (inactive); `Cc1ccc(-c2cc(C(=O)NC3=NCCS3)c3cc(Br)ccc3n2)o1`: 8.99% (inactive).
In the case of `CCN(Cc1ccccc1)C(=O)COC(=O)c1cc(S(=O)(=O)Nc2c(C)n(C)n(-c3ccccc3)c2=O)ccc1C` it was 5.3% (inactive).
Regarding `CCCCCN(C(=O)CCCSc1nncs1)c1c(N)n(CCCC)c(=O)[nH]c1=O`, the inhibition was 3.89% (inactive).
For `CCN(CC)c1ccc(/C=C/[N+](=O)[O-])cc1`, the inhibition was 0.21% (inactive).
As for `CN(C)c1ccc(/C=C/[N+](=O)[O-])cc1`, the inhibition was 39% (inactive).
In the case of `Cc1ccc(/C=N/NC(=O)c2csc(C)c2)o1` it was 4.06% (inactive); in that of `O=c1cc(-c2ccccc2)nc(Sc2ccc([N+](=O)[O-])cc2[N+](=O)[O-])[nH]1`, 57.1% (inactive).
Next, `O=[N+]([O-])c1ccc(Sc2cccc3cccnc23)c([N+](=O)[O-])c1`: 65.5% (inactive); `O=C(O)c1cc(N2C(=O)C3C4C=CC(C4)C3C2=O)ccc1NCc1cccnc1` (stereo not given): 4.01% (inactive); `CCN(c1cc(C)cc(C)c1)S(=O)(=O)c1nnc(NC(=O)C(C)(C)C)s1`: 5.8% (inactive).
In the case of `N/C(=N\OS(=O)(=O)c1cc(Cl)ccc1Cl)c1ccncc1` it was 1.49% (inactive); in that of `Cc1ccc(-c2c(C(=O)N/N=C/c3ccc(OC(C)C)cc3)nnn2-c2nonc2N)cc1`, 5.21% (inactive); in that of `CCN1CCN(C(=O)C2CCN(Cc3nc(-c4cccc(Cl)c4)oc3C)CC2)CC1`, -0.4% (inactive).
In the case of `Cc1oc(-c2cccc(Cl)c2)nc1CN1CCC(C(=O)N2CCN(c3ccccn3)CC2)CC1`, the inhibition is 16.8% (inactive).
`C=CCn1c(O)c(C(C)=NCCc2ccccc2)c(=O)[nH]c1=O`: the inhibition was -9.8% (inactive).
On to `COc1cccc(NC(=O)c2cc(CN3C(=O)c4ccccc4C3=O)ccc2OC)c1`, for which the inhibition is -11.3% (inactive).
In the case of `Cc1cc(C)cc(C(=O)O/N=C(\N)c2ccc(Br)cc2)c1` it was 2.33% (inactive); in that of `Cc1ccc(C(=O)O/N=C(\N)c2ccc(Br)cc2)cc1`, 17.7% (inactive); in that of `Cc1ccc(-c2csc3ncnc(NCCC(=O)O)c23)cc1C`, 3.2% (inactive).
For `COC(=O)C1=C(C)N(C)C(=O)NC1c1cc2c(cc1Br)OCO2` (stereo not given), the inhibition was -1.06% (inactive).
Take `COc1cccc(N2CCN(Cc3nc(N)nc(N4CCCc5ccccc54)n3)CC2)c1`: the inhibition was 55.4% (inactive).
In the case of `Nc1nc(CN2CCN(c3cccc(Cl)c3)CC2)nc(N2CCCc3ccccc32)n1` it was 34.9% (inactive); in that of `O=S(=O)(Cc1cc(Cl)nc(-c2ccncc2)n1)c1ccccc1`, 3.28% (inactive); in that of `Cc1ccn2c(NC3CCCC3)c(-c3ccncc3)nc2c1`, -13.9% (inactive).
Regarding `Cc1ccn2c(NC3CCCCC3)c(-c3cccc(SC4CCCCC4)c3)nc2c1`, the inhibition is 48.6% (inactive).
As to `CC(C)CC(NS(=O)(=O)c1ccc2c(c1)oc(=O)n2C)C(=O)NCc1cccnc1` (stereo not given), the inhibition was -12.4% (inactive).
Next, `COCCCN1C(=O)c2ccc(C(=O)Nc3cccc(OC)c3)cc2C1=O`: -8.36% (inactive); `COc1ccc(CCNC(=O)c2ccc([N+](=O)[O-])cc2Cl)cc1OC`: -2.83% (inactive); `CCc1cc(C(=O)NC2CCCN(Cc3ccccc3F)C2)n(C)n1` (stereo not given): 6.68% (inactive).
In the case of `CC(C)CN(C(=O)CCC(=O)OC(C)C(=O)Nc1cccc(C#N)c1)c1c(N)n(CC(C)C)c(=O)[nH]c1=O` (stereo not given) it was -4.92% (inactive); in that of `COC(=O)CSc1nnc(COc2ccc3ccccc3c2)o1`, -6.41% (inactive).
Next, `CCOC(=O)CSc1nnc(COc2ccc3ccccc3c2)o1`: 6.46% (inactive); `COc1ccc(N2CCN(C(=O)CCS(=O)(=O)c3ccc4c(c3)NC(=O)C(C)S4)CC2)cc1` (stereo not given): 6.18% (inactive); `Cc1ccc(C(=O)Oc2ccc(Br)cc2C(=S)N2CCOCC2)cc1`: 11.3% (inactive).
Regarding `O=Cc1c(NCc2ccc(Cl)cc2)c2ccccc2[nH]c1=O`, the inhibition was 2.94% (inactive).
